# Of roughly 7,900 targets only a part is listed; those with a hit were picked by preference. About 0.6% of all pairs of compound and target were hits. Unmarked numbers belong to inactive results.
# What was measured:
# Test in all cases: log2 fold change, soluble protein after heating vs DMSO (PISA); higher = thermal stabilisation; K562 cells, 10 uM, 30 min; active = over 0.2 and 3.5 SD of the protein, either way, in both replicates (recomputed)
# erlotinib = compound: C#Cc1cccc(Nc2ncnc3cc(OCCOC)c(OCCOC)cc23)c1 [erlotinib]
# Procedure, shortened: (§1)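 Aliquots of K562 cells (2×10^6 cells/mL) treated with 10 μM compound for 30 min were heated for 3 min over 48°C-58°C. After pooling and extraction in PBS with 0.5% NP-40 at 4°C, soluble protein from a 21,000xg, 90 min spin was quantified by TMTpro 16plex LC-MS/MS with channel sums equalised. Thermal stability is expressed against control samples, from duplicates, as a log2 fold change.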
# [1] = compound: C/C(=N\NC(=O)C1=CC(=CC=C1)S(=O)(=O)N2CCOCC2)/C3=C(C=CC(=C3)Cl)O
# Procedure, shortened: as §1
# [2] = compound: C1=CC(=C(C=C1Cl)C2=NC3=NC=CN=C3C(=N2)NC4=CC=NC=C4)F
# Procedure, shortened: as §1
# [3] = compound: C1=CC(=CC=C1C2=NC3=C(N2)C=C(C=C3)C(=O)N)OC4=CC=C(C=C4)Cl
# Procedure, shortened: as §1
# [4] = compound: C1=CC2=C(C=CC(=C2)/C=C\3/C(=O)NC(=NCC4=CC=CS4)S3)N=C1
# Procedure, shortened: as §1
# [5] = compound: C1=CC2=NC=CN=C2C=C1/C=C/3\C(=O)NC(=O)S3
# Procedure, shortened: as §1
# [6] = compound: C1=CC=C(C=C1)C2=NC(=C(N2)C3=CC=NC=C3)C4=CC(=C(C=C4)Cl)O
# Procedure, shortened: as §1
# [7] = compound: C1=CC=C2C(=C1)C3=NNC4=CC=CC(=C43)C2=O
# Procedure, shortened: as §1
# [8] = compound: C1CCN(C1)C(=O)NC2=CC=CC(=C2)NC3=NC=C(C(=N3)NCCC4=CN=CN4)Br
# Procedure, shortened: as §1
# [9] = compound: C1CN(CCC1(CC2=CC=C(C=C2)Cl)N)C3=NC=NC4=C3C=CN4
# Procedure, shortened: as §1
# IRAK-1-4 Inhibitor I = compound: C1COCCN1CCN2C3=CC=CC=C3N=C2NC(=O)C4=CC(=CC=C4)[N+](=O)[O-] [IRAK-1-4 Inhibitor I]
# Procedure, shortened: as §1
# ibrutinib = compound: C=CC(=O)N1CCC[C@@H](n2nc(-c3ccc(Oc4ccccc4)cc3)c3c(N)ncnc32)C1 [ibrutinib]
# Procedure, shortened: as §1
# [10] = compound: CC(=O)c1cnc2ccc(-c3cc(Cl)c(O)c(Cl)c3)nc2c1N[C@H]1CC[C@H](CN(C)C)CC1
# Procedure, shortened: as §1
# ralimetinib = compound: CC(C)(C)Cn1c(N)nc2ccc(-c3[nH]c(C(C)(C)C)nc3-c3ccc(F)cc3)nc21 [ralimetinib]
# Procedure, shortened: as §1
# [11] = compound: CC(C)(O)CC(=O)NCCn1ccc2ncnc(Nc3ccc(Oc4cccc(C(F)(F)F)c4)c(Cl)c3)c21
# Procedure, shortened: as §1
# [12] = compound: CC(C)C1=C2N=C(C=C(N2N=C1)NCC3=CC=CC=C3)NCCCCCCN
# Procedure, shortened: as §1
# [13] = compound: CC(C)C[C@@H](C=O)NC(=O)[C@H](CC(C)C)NC(=O)[C@H](CC(C)C)NC(=O)OCc1ccccc1
# Procedure, shortened: as §1
# pinometostat = compound: CC(C)N(C[C@H]1O[C@@H](n2cnc3c(N)ncnc32)[C@H](O)[C@@H]1O)[C@H]1C[C@@H](CCc2nc3cc(C(C)(C)C)ccc3[nH]2)C1 [pinometostat]
# Procedure, shortened: as §1
# [14] = compound: CC1=C(C(CC(=O)N1)C2=CC=C(C=C2)C(F)(F)F)C(=O)NC3=C(C=C4C(=C3)C=NN4)F
# Procedure, shortened: as §1
# [15] = compound: CC1=C(C2=C(C=C1)C(=O)C3=CC=CC=C3N2CCCN)C
# Procedure, shortened: as §1
# Sequence of UniProt Q16864 (Q16864 whole entry, looked up): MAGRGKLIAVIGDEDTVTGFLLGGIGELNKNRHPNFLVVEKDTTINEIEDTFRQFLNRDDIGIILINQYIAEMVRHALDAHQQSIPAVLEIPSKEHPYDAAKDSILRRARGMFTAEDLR
# Sequence of UniProt Q9BX63 (Q9BX63 whole entry, looked up): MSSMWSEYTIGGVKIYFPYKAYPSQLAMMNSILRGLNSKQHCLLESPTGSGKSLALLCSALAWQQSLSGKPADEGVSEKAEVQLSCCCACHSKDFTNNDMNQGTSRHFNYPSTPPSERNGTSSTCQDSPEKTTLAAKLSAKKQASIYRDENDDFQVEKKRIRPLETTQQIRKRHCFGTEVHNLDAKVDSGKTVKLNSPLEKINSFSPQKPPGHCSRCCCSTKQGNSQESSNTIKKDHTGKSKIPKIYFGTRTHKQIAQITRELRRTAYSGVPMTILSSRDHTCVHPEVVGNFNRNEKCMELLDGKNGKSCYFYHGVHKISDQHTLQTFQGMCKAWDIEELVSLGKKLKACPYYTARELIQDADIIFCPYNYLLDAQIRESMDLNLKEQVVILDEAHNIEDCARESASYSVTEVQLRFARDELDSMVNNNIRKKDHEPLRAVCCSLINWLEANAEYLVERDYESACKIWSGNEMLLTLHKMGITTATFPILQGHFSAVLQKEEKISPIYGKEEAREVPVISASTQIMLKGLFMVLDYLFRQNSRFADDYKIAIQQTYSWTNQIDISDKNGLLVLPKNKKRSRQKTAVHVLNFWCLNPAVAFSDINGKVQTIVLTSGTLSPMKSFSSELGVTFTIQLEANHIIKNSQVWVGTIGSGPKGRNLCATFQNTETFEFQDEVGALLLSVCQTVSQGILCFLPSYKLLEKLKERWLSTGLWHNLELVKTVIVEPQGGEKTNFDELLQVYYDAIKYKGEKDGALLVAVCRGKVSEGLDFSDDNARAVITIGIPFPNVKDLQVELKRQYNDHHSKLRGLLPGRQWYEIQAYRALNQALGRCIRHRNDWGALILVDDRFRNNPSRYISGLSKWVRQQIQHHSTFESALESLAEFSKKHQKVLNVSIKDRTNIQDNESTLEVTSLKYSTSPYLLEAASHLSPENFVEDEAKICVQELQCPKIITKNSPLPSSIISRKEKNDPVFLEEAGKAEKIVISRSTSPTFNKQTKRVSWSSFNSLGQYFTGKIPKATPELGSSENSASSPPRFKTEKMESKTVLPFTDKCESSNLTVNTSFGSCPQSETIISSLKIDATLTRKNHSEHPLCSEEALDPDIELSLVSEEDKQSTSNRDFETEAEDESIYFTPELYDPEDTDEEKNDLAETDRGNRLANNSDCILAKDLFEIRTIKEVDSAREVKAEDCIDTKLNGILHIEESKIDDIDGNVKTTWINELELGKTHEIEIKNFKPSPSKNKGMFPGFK
# Sequence of UniProt Q9H7F0 (Q9H7F0 whole entry, looked up): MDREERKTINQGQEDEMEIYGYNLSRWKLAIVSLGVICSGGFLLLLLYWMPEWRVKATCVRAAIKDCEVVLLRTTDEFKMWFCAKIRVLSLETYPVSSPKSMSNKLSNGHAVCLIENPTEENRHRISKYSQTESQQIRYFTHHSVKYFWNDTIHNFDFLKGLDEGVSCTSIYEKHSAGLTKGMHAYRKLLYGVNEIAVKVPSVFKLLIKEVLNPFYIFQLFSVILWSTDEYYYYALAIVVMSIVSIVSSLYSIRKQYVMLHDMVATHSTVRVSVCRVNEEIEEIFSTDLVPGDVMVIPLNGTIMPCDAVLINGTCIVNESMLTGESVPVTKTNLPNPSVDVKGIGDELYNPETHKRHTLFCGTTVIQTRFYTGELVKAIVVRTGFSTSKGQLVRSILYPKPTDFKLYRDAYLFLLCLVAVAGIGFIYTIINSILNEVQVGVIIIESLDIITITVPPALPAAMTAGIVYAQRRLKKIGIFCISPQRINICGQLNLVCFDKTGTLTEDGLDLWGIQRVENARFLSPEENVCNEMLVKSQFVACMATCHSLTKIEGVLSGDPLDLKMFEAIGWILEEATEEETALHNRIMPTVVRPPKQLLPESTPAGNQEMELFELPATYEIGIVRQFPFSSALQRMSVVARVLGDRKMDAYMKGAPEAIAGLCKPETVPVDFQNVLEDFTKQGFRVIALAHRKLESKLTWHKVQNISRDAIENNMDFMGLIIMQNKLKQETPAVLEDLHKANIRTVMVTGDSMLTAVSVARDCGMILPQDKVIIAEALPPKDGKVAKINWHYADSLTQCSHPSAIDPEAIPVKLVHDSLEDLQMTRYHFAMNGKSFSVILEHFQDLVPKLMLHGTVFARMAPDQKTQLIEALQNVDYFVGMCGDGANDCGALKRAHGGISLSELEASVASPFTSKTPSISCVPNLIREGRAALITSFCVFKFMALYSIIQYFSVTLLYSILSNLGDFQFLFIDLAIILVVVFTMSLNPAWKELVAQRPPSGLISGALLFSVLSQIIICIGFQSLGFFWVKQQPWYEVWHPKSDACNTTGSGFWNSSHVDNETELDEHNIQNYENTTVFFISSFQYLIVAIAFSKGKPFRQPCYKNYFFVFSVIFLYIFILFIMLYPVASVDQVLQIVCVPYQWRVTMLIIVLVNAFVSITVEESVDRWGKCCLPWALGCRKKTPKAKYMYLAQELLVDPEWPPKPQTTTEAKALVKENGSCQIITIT
# Sequence of UniProt P40616 (P40616 whole entry, looked up): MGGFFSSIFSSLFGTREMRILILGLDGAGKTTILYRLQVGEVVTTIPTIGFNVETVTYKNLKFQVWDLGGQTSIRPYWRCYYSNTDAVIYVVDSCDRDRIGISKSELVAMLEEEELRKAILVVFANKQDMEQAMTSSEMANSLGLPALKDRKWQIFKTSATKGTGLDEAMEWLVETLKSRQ
# Sequence of UniProt Q9NP58 (Q9NP58 whole entry, looked up): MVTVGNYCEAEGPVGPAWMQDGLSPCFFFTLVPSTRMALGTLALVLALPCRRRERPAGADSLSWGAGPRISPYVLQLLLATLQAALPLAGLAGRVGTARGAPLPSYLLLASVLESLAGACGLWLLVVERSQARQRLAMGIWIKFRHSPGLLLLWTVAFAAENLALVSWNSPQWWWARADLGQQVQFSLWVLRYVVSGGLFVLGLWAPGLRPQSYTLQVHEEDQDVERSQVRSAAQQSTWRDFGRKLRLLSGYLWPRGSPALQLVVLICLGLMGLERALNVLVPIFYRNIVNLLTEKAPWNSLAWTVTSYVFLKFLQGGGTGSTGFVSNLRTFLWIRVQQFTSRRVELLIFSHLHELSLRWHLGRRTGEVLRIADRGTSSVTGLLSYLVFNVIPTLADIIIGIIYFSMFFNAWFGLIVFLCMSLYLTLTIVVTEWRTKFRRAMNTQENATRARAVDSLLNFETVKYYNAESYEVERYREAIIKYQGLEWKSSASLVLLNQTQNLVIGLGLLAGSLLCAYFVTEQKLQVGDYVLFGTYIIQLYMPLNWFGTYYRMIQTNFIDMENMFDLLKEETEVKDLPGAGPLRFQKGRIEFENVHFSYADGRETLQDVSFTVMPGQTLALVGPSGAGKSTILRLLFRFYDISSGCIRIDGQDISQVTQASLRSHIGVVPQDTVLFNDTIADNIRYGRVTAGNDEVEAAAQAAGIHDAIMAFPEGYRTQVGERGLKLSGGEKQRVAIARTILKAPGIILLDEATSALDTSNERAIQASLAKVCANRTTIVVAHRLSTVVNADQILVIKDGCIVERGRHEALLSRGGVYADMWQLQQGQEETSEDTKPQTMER
# Sequence of UniProt Q9NWB6 (Q9NWB6 whole entry, looked up): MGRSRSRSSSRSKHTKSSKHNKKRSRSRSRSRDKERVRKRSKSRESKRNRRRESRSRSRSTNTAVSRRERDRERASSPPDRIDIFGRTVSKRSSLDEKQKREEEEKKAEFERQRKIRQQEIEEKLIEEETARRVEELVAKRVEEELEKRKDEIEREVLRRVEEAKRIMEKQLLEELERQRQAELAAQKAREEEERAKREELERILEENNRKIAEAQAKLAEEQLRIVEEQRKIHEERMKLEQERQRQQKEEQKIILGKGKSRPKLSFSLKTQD
# Sequence of UniProt Q8NFV4 (Q8NFV4 whole entry, looked up): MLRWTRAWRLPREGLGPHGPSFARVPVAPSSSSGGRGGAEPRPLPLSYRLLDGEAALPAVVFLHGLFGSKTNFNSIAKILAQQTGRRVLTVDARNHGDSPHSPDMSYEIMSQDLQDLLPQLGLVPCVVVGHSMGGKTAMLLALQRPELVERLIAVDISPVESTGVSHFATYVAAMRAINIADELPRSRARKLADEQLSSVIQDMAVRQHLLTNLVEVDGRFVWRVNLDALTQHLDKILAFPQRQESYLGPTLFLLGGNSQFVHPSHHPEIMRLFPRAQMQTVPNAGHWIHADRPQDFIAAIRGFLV
# Sequence of UniProt O00170 (O00170 whole entry, looked up): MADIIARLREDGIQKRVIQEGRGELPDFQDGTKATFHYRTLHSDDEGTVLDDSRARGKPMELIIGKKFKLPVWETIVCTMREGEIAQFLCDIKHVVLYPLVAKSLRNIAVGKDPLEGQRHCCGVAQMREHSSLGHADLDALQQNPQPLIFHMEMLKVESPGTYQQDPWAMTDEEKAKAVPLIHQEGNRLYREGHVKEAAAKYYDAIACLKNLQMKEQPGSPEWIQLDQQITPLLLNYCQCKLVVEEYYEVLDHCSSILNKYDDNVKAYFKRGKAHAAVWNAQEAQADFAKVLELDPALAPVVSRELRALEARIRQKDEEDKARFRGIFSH
# Sequence of UniProt Q9Y312 (Q9Y312 whole entry, looked up): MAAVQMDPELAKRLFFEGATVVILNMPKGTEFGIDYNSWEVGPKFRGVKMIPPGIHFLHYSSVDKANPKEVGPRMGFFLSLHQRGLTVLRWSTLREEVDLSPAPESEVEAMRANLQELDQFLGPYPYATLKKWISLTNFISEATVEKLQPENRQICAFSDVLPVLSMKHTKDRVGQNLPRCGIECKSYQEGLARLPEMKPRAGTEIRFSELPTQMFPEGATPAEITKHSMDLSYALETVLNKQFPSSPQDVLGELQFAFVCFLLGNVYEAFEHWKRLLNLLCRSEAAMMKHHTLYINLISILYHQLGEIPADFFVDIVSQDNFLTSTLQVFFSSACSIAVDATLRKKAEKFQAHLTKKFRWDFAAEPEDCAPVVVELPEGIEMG
Target,log2 fold change (erlotinib),log2 fold change [1],log2 fold change [2],log2 fold change [3],log2 fold change [4],log2 fold change [5],log2 fold change [6],log2 fold change [7],log2 fold change [8],log2 fold change [9],log2 fold change (IRAK-1-4 Inhibitor I),log2 fold change (ibrutinib),log2 fold change [10],log2 fold change (ralimetinib),log2 fold change [11],log2 fold change [12],log2 fold change [13],log2 fold change (pinometostat),log2 fold change [14],log2 fold change [15]
ACAP2 (UniProt Q15057),-0.002,0.054,0.062,-0.05,0.056,0.037,-0.032,-0.012,-0.042,-0.013,-0.033,-0.012,-0.038,0,-0.031,-0.065,0.061,0.029,-0.036,0.004
BRIP1 (UniProt Q9BX63),-0.009,0.076,-0.153,0.018,0.075,-0.082,-0.048,0.023,-0.064,-0.045,0.017,0.12,-0.073,0.006,0.039,-0.036,-0.064,0.084,-0.01,0.333 (active)
BID isoform 2 (UniProt P55957),0.026,0.006,0.014,0.052,-0.04,0.012,-0.03,0.028,-0.05,0.034,0.052,0.008,-0.039,-0.038,-0.053,0.105,0.012,-0.018,-0.047,0.074
ADD1 isoform 3 (UniProt P35611),0.041,0.018,-0.013,-0.022,0.071,0.004,-0.08,-0.018,-0.018,0.023,0.048,0.011,-0.274 (active),-0.068,-0.008,0.038,-0.003,-0.001,-0.004,0.008
ATP6V1F isoform 2 (UniProt Q16864),-0.049,-0.017,0.232,0.077,0.04,0.189,-0.017,-0.024,-0.066,-0.222,0.053,-0.003,-0.189,-0.054,-0.132,-0.024,-0.059,-0.009,0.039,0.253
AGPAT5 (UniProt Q9NUQ2),0.042,-0.019,-0.003,0.014,0.009,0.048,0.07,-0.001,-0.017,0.079,0.047,0.003,0.062,-0.037,0.03,-0.163,0.002,0.007,-0.001,0.021
ATP13A3 (UniProt Q9H7F0),0.043,-0.046,0.05,0.018,0.016,0.038,-0.006,-0.028,0.017,0.049,0.043,-0.005,0.004,-0.032,-0.136,-0.199,0.073,-0.007,0.042,-0.035
ABCB6 (UniProt Q9NP58),0.017,0.045,0.029,0.037,-0.003,0.069,0.087,-0.056,-0.057,0.023,-0.018,0.003,0.021,0.051,-0.073,-0.489 (active),-0.007,0.037,-0.058,0.065
ACACB (UniProt O00763),0.048,-0.094,-0.212,-0.108,0.07,-0.123,0.132,-0.028,-0.059,-0.143,-0.23,0.02,0.108,0.216,0,-0.515 (active),0.066,0.315,0.11,0.027
AIP (UniProt O00170),0.035,0.096,0.133,-0.006,0.042,0.048,-0.01,0.011,0.005,-0.026,0,-0.047,0.007,0.006,-0.094,-0.074,-0.018,-0.027,-0.035,-0.026
ARGLU1 (UniProt Q9NWB6),0.016,0.052,-0.183,0.115,-0.38 (active),0.014,-0.125,-0.235,-0.02,-0.232,-0.289,-0.019,-0.633 (active),-0.029,0.15,0.023,-0.001,0.127,-0.019,0.134
ATAD3B (UniProt Q5T9A4),-0.027,-0.018,-0.128,-0.006,-0.005,-0.002,-0.06,0.066,0.01,-0.091,-0.05,0.045,-0.01,0.122,-0.011,-0.472 (active),0.066,0.276,0.077,0.024
BUB1B isoform 3 (UniProt O60566),0.019,0.054,-0.049,-0.031,0.157,0.052,0.037,-0.038,-0.031,-0.095,-0.092,-0.039,-0.023,0.106,-0.089,-0.098,0.09,0.11,-0.011,0.017
ARL1 (UniProt P40616),0.049,0.063,0.072,-0.091,0.027,-0.028,0.13,0.084,-0.076,0.055,0.007,-0.031,-0.06,0.029,-0.09,0.044,-0.049,-0.039,-0.065,0.066
ABHD11 (UniProt Q8NFV4),0.03,-0.041,0.078,-0.033,0.113,-0.067,0.045,0.043,-0.079,0.01,-0.031,0.031,-0.007,-0.123,-0.006,-0.043,0.068,-0.027,-0.016,0.026
AAR2 (UniProt Q9Y312),0.075,0.089,-0.113,0.057,0.103,0.049,-0.003,-0.137,-0.008,0.043,0.039,0.02,0.021,-0.002,-0.062,-0.012,0.104,0.024,-0.074,-0.035
